Experimental data taken from ChEMBL document CHEMBL3988442, “University of Dundee, Small-Polar-MMV Screening Library” (2021).
For some assays here: Results with a measured potency or affinity are listed apart.

Assays:
Parameters in all cases: scale not given: direction of the effect not stated beside the values
[1] = target: Protein translocase subunit SecA (Escherichia coli (strain K12)) (UniProt P10408); test: Assay to Identify E. coli SecA ATPase Inhibitors; type: functional; conditions: 30 µM
[2] = target: T1, Ubiquitin-activating enzyme e1, putative (Leishmania donovani (strain BPK282A1)) (UniProt E9BSI1); test: Leishmania donovani Ubiquitin Activating Enzyme (LdE1); type: functional; conditions: 30 µM
T1 sequence (whole entry): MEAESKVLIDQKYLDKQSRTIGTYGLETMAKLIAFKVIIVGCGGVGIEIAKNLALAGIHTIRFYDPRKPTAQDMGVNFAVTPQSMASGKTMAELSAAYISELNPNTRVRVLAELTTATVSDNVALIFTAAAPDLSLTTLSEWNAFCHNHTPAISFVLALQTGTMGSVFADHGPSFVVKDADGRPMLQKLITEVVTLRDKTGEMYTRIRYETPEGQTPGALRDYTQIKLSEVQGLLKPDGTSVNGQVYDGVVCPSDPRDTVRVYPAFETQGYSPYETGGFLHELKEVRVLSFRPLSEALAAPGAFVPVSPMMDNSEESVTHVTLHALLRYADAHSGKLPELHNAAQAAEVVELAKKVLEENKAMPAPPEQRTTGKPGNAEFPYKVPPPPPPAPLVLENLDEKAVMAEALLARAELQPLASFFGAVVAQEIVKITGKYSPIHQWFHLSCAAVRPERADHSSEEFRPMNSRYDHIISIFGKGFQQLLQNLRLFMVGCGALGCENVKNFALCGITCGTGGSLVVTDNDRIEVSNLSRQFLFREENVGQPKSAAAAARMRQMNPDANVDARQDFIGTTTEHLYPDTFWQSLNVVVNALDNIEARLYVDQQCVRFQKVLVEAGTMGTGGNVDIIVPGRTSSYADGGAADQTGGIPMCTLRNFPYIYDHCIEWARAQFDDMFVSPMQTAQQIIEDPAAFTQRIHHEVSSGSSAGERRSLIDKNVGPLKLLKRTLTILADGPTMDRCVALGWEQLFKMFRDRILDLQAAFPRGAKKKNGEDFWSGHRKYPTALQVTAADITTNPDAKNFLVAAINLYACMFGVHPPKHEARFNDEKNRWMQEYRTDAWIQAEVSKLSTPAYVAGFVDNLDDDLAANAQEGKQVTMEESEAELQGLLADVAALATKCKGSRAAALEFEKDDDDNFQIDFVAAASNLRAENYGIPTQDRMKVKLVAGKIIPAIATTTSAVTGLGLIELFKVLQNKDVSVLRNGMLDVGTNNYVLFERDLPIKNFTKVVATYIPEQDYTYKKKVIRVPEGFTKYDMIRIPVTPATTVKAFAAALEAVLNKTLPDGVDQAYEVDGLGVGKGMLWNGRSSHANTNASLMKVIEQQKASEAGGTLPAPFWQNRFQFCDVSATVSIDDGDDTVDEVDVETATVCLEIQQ

[3] = target: AMP-activated protein kinase, AMPK (Homo sapiens) (UniProt P54646+O43741+P54619+Q9UGJ0+Q9Y478+Q13131+Q9UGI9); test: AMP-dependent Kinase enzyme assay. An in vitro enzyme assay that detects ADP turnover that is directly proportional to AMPK activity. This uses naive AMPK that is activated during the assay with MK-8722; type: functional; conditions: 30 µM
[4] = target: Sialic acid-binding Ig-like lectin 9 (Homo sapiens) (UniProt Q9Y336); test: Hs-Siglec9 ALPHAscreen SOP 20170721; conditions: 10 µM
Trypanosoma cruzi = test: Trypanosoma cruzi phosphomannomutase and mannose-1-phosphate guanylyltransferase assay; type: functional; conditions: 10 µM
[5] = target: T2, Arginase-2, mitochondrial (Homo sapiens) (UniProt P78540); test: in vitro enzyme assay to detect the production of urea directly proportional to the activity of Arginase II; type: functional; conditions: 33.3 µM; also: in the data most compounds retested in dose-response had high values
T2 sequence (whole entry): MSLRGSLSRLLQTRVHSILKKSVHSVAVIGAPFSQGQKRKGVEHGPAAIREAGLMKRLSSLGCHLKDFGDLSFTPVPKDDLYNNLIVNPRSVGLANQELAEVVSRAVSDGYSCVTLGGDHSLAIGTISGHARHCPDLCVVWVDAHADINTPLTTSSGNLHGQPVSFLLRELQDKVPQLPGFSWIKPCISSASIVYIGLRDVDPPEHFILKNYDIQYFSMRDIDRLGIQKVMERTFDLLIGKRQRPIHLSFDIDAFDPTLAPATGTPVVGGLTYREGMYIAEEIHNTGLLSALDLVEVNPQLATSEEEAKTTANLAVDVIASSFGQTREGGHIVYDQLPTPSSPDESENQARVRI

[6] = target: T3, Proteasome subunit beta (Trypanosoma cruzi) (UniProt O96673); test: Trypanosoma cruzi proteasome chymotrypsin-like activity (TcProtChymo) assay.; also: in the data most compounds retested in dose-response had high values; type: functional; conditions: 9.37 µM
T3 sequence (whole entry): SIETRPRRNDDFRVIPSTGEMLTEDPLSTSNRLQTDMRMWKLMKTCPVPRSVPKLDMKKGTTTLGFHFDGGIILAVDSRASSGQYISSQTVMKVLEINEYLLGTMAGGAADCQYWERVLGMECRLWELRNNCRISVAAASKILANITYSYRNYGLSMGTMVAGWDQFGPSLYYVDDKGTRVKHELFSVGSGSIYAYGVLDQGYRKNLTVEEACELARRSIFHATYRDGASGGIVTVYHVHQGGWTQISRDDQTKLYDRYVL

Homo sapiens = species on record: Homo sapiens; test: To identify inhibition of the IFN signalling (Jak-Stat) pathway via expression of an eGFP reporter gene under the control of an IFN-stimulated response element (ISRE) containing MxA promoter.; type: functional; conditions: 30 µM
[7] = target: T4, Tyrosyl-tRNA synthetase, putative (Trypanosoma cruzi (strain CL Brener)) (UniProt Q4DSP6); test: Trypanosoma cruzi tyrosyl tRNA synthetase (TcYRS) _High Tyrosine SOP; type: functional; conditions: 30 µM; also: in the data most compounds retested in dose-response had high values
T4 sequence (whole entry): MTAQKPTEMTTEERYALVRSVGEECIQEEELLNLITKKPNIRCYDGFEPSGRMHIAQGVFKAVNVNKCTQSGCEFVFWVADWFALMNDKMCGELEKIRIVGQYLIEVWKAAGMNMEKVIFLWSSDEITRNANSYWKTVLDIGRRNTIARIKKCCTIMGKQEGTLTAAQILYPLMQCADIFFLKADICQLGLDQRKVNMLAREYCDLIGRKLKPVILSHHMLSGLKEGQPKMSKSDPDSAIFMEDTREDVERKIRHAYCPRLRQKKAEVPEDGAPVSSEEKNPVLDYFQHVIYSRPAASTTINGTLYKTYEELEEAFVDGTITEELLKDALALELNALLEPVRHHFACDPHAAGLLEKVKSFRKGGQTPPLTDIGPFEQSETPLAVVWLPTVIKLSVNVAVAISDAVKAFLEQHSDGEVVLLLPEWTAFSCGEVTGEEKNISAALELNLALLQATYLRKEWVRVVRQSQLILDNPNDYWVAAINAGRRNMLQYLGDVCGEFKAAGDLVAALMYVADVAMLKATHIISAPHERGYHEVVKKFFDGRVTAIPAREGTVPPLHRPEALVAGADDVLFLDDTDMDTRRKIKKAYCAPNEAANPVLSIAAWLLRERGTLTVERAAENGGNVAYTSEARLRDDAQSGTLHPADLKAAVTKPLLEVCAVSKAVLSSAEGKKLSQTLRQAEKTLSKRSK

[8] = target: T4, Tyrosyl-tRNA synthetase, putative (Trypanosoma cruzi (strain CL Brener)); test: Trypanosoma cruzi tyrosyl tRNA synthetase (TcYRS) SOP; type: functional; conditions: 30 µM
[9] = target: Chromo domain-containing protein 1 (Saccharomyces cerevisiae (strain ATCC 204508 / S288c) (Baker's yeast)) (UniProt P32657); test: ScCHD-1 Enzyme Inhibition Assay; type: functional; conditions: 30 µM; also: in the data most compounds retested in dose-response had high values
Chromo domain-containing protein 1 (Saccharomyces cerevisiae (strain ATCC 204508 / S288c) (Baker's yeast)), sequence (P32657 whole entry, the tested form may be a part): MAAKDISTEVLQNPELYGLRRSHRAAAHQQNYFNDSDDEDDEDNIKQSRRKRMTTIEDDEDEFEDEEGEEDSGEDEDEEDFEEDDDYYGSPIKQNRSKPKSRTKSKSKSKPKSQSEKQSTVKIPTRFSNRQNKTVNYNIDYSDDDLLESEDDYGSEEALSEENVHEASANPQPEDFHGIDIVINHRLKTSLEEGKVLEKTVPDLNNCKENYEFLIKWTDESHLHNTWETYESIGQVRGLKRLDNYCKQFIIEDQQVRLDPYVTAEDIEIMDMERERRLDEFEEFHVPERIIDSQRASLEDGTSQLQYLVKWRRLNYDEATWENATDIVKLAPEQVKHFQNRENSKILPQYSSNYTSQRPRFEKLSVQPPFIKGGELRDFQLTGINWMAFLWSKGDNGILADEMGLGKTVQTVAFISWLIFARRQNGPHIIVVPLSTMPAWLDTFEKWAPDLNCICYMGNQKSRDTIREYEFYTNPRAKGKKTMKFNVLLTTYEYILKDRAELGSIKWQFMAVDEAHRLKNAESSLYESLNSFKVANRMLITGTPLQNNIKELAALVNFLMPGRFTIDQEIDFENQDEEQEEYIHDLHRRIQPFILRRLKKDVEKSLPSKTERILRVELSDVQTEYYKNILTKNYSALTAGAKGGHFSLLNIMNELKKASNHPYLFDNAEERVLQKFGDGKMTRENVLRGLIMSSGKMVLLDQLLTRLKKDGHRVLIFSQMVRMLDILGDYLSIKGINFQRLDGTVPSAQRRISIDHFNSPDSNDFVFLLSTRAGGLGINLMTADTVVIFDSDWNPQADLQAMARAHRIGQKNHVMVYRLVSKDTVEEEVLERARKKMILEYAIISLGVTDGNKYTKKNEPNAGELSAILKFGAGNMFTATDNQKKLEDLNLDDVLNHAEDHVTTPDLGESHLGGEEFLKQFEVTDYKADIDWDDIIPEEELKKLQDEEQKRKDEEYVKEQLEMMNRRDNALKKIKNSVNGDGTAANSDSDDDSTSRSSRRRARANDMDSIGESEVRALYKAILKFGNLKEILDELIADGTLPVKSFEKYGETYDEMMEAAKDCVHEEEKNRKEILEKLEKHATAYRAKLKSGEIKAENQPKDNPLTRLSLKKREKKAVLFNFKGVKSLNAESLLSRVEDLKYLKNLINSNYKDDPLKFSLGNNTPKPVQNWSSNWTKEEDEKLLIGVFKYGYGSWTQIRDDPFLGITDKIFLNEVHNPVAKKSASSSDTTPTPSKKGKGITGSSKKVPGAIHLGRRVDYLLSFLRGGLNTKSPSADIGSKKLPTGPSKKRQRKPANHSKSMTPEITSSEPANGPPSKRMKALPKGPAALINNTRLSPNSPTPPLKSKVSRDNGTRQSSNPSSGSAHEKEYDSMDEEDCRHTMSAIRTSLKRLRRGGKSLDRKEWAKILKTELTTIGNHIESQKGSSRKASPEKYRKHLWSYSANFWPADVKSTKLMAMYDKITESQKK

Sialic acid-binding Ig-like lectin 9 (Homo sapiens), sequence (Q9Y336 whole entry): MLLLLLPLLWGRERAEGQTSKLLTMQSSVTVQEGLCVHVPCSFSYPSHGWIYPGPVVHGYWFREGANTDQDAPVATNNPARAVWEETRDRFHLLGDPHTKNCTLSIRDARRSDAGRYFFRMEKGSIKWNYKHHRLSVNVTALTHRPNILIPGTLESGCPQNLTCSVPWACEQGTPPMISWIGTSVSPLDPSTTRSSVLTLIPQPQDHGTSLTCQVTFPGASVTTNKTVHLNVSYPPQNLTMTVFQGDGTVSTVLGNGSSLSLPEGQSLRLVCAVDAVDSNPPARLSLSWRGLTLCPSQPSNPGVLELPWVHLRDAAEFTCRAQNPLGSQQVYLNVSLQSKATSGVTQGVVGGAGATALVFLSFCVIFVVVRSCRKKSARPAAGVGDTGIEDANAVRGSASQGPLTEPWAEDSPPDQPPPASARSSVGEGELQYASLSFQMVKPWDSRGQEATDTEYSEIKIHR
Protein translocase subunit SecA (Escherichia coli (strain K12)), sequence (P10408 whole entry): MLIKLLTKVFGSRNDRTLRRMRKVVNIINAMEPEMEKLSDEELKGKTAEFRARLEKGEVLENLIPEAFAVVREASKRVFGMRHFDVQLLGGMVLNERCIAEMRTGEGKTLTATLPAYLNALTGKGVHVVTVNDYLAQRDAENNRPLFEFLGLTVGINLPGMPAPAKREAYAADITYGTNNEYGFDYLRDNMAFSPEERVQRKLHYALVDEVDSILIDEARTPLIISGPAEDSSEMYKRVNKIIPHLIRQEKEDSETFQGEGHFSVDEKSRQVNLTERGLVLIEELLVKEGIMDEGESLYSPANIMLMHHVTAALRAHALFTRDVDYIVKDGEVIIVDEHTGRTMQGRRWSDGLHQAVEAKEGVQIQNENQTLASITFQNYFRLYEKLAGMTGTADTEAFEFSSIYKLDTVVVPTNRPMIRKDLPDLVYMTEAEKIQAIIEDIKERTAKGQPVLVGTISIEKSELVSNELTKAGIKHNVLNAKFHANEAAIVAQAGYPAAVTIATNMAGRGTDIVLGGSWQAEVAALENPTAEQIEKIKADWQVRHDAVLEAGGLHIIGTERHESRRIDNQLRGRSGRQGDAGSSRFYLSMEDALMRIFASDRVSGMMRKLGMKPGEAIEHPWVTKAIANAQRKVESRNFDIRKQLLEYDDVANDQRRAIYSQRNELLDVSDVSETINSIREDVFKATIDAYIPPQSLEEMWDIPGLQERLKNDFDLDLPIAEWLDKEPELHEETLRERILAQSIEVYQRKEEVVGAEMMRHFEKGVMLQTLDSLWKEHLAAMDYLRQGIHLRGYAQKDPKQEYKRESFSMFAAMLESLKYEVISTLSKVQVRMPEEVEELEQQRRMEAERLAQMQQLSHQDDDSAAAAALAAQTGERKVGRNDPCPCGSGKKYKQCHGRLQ

SMILES	Percent Effect [1] [%]	Percent Effect [2] [%]	Percent Effect [3] [%]	Percent Effect [4] [%]	Percent Effect (Trypanosoma cruzi) [%]	Percent Effect [5] [%]	Percent Effect [6] [%]	Percent Effect (Homo sapiens) [%]	Percent Effect [7] [%]	Percent Effect [8] [%]	Percent Effect [9] [%]
NC(=O)C1CN(C(=O)Nc2ccccc2-c2cccs2)CCO1 (stereo not given)	-6.75	18.9	-3.93	20.2	5.66	-2.4	-3.23	6.89	2.97	18.3	-6.91
Cn1nc(CNC(=O)C2COc3ccccc3O2)cc1C1CC1 (stereo not given)	-5.12	-2.6	21.3	-1.75	-3.85	-3.23	8.36	1.88	0	-6.41	-1.13
Cc1cnn(CC2CCCN2C(=O)c2cc3ccccc3[nH]2)c1 (stereo not given)	-8.63	13	-0.229	-0.244	7.74	-1.05	7.2	1.95	3.81	11.8	-12.1
O=C(C(CNCc1ccncc1)c1ccccc1)N1CCOCC1 (stereo not given)	0.622	5.2	0.193	1.44	-6.59	-8.28	18.3	17.2	3.23	11.1	-2.54
Cc1cnn(CC2CCCN2CC(=O)N(C)CCC#N)c1 (stereo not given)	-1.24	-5.41	-5.26	5.88	-0.386	-0.476	11.4	-14.1	-2.65	-2.44	91.2
CC(C)c1n[nH]c(C2CN(C(=O)CCCn3cccn3)CCO2)n1 (stereo not given)	0.0152	-6.94	-4.76	-7.03	-2.43	2.21	11.6	-1.34	-1.05	0	0.954
Cc1[nH]ncc1CCCNC(=O)Nc1ccc(C#N)cc1	-1.53	5.41	8.53	1.92	3.28	2.38	7.41	15.2	7.94	9.76	-1.92
COc1ccc(C(O)CNC(=O)NCc2csc(C)n2)cc1 (stereo not given)	-3.31	18.9	1.28	1.81	6.41	-2.03	19.6	11.3	7.92	-8.54	-6.16
CN1CCOC(CNCCc2ccccn2)C1 (stereo not given)	-2.22	20.2	-8.39	-6.71	-3.31	5.7	5.32	16.5	8.37	16.5	-2.67
O=C(CN1CCc2cncnc2C1)NCCOc1ccccc1	-4.25	21.1	-16.1	-13.3	-2.33	-12.9	0.592	0.604	25.1	25.9	-2.98
